Compound activity from PubChem BioAssay.
CHRM1 agonist – human M1 muscarinic receptor agonism | P11229 | CHO-K1 hM1, Fluo-8 calcium fluorescence, agonist mode; 0% DMSO, 100% acetylcholine EC100 | activation, % at 3 µM | 0.33% of 360,000 active | AID 588814;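 active = activation above the run's mean compound activation plus 3 SD, cut at about 16% in these data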;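 note: peak over basal fluorescence ratio within a 140 s kinetic read after compound addition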
Target sequence (P11229 whole entry, looked up): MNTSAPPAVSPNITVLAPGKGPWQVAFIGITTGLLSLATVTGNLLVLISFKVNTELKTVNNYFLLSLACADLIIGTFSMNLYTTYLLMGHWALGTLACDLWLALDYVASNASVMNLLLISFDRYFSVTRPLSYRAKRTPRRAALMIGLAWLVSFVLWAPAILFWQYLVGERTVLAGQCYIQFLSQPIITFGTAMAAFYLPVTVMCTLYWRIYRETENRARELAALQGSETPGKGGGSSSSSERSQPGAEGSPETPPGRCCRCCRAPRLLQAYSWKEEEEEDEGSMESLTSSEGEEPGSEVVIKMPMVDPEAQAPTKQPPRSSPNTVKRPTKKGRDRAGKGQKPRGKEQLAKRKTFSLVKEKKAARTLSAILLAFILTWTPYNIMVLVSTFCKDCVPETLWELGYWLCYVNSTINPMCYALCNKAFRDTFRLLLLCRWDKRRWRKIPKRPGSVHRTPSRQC
M1 PAM parental – M1 PAM counterscreen hit in parental CHO-K1 cells; activation, % at 3 µM; 0.02% of 360,000 active; ATP EC20, Fluo-8 calcium fluorescence; 0% at ATP EC20, 100% at ATP max;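 active = activation above the run cutoff, the mean activation of all test compounds plus 3 SD, cut at about 40% in these data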;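 note: peak over basal fluorescence ratio in a 140 s read after ATP addition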
M1 antag – blocks human M1 muscarinic receptor; P11229; CHO-K1 hM1, Fluo-8 calcium fluorescence, ACh EC80 antagonist; inhibition, % at 3 µM; 1.3% of 360,000 active; AID 588852;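 active = percent inhibition above its own plate's cutoff, namely the mean of that plate's compound wells plus 3 SD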;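 note: peak over basal fluorescence ratio during 140 s after agonist addition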
M1 ag parental – counter-screen for M1 agonists: effect in parental CHO-K1 cells; activation, % at 3 µM; Fluo-8 calcium fluorescence; scaled to maximal ATP response, vehicle zero; 0.48% of 360,000 active; in the data active = activation above about 15%;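 note: untransfected CHO-K1 host cells lacking M1 receptor as counterscreen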
M1 PAM – potentiates human M1 receptor response to acetylcholine; CHO-K1 hM1, Fluo-8 calcium fluorescence, ACh EC20; 0% = ACh EC20, 100% = maximal ACh; activation, % at 3 µM; 0.088% of 360,000 active; AID 588819; in the data active = activation above about 19%, passing the limit was not always enough
CHO-K1 Ca antag – nonselective inhibitor or artifact in parental CHO-K1 cells; ATP-induced calcium, Fluo-8 fluorescence; 0.6% of 360,000 active; inhibition, % at 3 µM; AID 602250;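 active = inhibition above a per-plate cutoff, the plate's mean sample inhibition plus 3 SD, cut at about 24% in these data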
Each line names hits and unclear results; the compound was inactive in the other large screens. In the library only some 2.3% were active in any assay of this set; here they are far more common.

CCOC(=O)C1=C(C)N=C2SC(C(=O)OC)=CC(=O)N2C1c1cc(OC)c(OC)c(OC)c1 (centres undefined)	none
CCC1=C(OC(=O)N(CC)CC)N2C(=O)OC(=NCC(=O)OC)[C@]2(Cc2ccccc2)[C@H]2C1=CC[C@H]1C(=O)NC(=O)[C@H]12	none
CCOC(=O)c1sc(=S)n(-c2ccc(Cl)cc2)c1C	none
O=C1C(CCCNC(=S)NCc2ccccc2)NC(=S)N1Cc1ccccc1 (centres undefined)	M1 ag parental 19
O=C(O)/C=C/C(=O)Nc1ccc(Oc2ccccc2)cc1	none
CCC(C)(C)c1ccc(OCCCC[n+]2cccc(C)c2C)c(C(C)(C)CC)c1	M1 antag 73, M1 ag parental 25
COc1cc(N=c2c([N+](=O)[O-])nn(-c3ccc4c(c3)OCCO4)n2O)cc(OC)c1	none
CN(C)c1cc[n+](CC(=O)c2ccc(Br)cc2)cc1	none
Cc1ccc(S(=O)(=O)Nc2ccc(Nc3nccn4c(-c5cccc(OC(F)(F)F)c5)cnc34)cc2)cc1	none
COc1cc(/C=C(\C#N)C(=O)c2c[nH]c3ccccc23)cc(OC)c1O	CHRM1 agonist 22.6, M1 ag parental 19.4
O=Nc1c(O)n(Cc2c(Cl)cccc2Cl)c2ccccc12	CHRM1 agonist 36
Oc1ccc(Cl)cc1/C=N/c1nccs1	none
COc1ccc(-c2cc(C(=O)N3CCN(c4ccccn4)CC3)c3ccccc3n2)cc1	M1 antag 30
Cc1ccc2c(c1)C1CN(C)CCC1N2C(=O)c1cccc(S(=O)(=O)N2CC(C)CC(C)C2)c1 (centres undefined)	M1 antag 37
CCN(CC)CCNC(=O)c1ccc(NC(=O)c2ccc(S(=O)(=O)N(C)c3ccccc3OC)cc2)cc1	M1 antag 41
COC(=O)c1cc2sc(Cl)cc2n1Cc1nc(-c2ccccc2)oc1C	none
Cc1cc(C)c(S(=O)(=O)Cc2ccccc2)c(=O)[nH]1	CHO-K1 Ca antag 24.6
O=C(NCC1CCCCC1)c1ccc2sc([C@H]3C[C@H](O)[C@@H](CO)O3)nc2c1	CHO-K1 Ca antag 35.0
Cc1ccc(F)c(CNC(=O)C2CCC(=O)N(Cc3ccccn3)C2)c1F (centres undefined)	CHO-K1 Ca antag 26.8
COc1cccc(Oc2coc3c(CN4CCOCC4)c(O)ccc3c2=O)c1	CHO-K1 Ca antag 28
CNc1ccccc(-c2ccc3ccccc3n2)c1=O	none
CCOC(=O)CCCCCCCCC(=O)Nc1ccc(-n2[nH]c(=O)cc2C)cc1	CHRM1 agonist 20.5
CSc1ncccc1C(=O)Nc1cccc(S(=O)(=O)N2CCCCCC2)c1	none
CCCc1ncc(C(=O)c2ccc(OC)cc2)n1C	M1 ag parental 18.8
CC1(NC(=O)Cn2cc(C(F)(F)F)ccc2=O)CCS(=O)(=O)C1 (centres undefined)	none
c1ccc(Nc2ncnc3sccc23)cc1	none
CN(CC1CCCN(CCc2ccc(Cl)cc2)C1)C(=O)c1ccoc1 (centres undefined)	none
CCC(C)N(CCNC(=O)CC1Oc2ccc(C)cc2NC1=O)C1CCCCC1 (centres undefined)	M1 antag 101
CC(C)(C)OC(=O)[C@H](Cc1ccccc1)NC(=O)c1nc[nH]c1C(=O)NCC(=O)OCc1ccccc1	none
COc1cc2c(cc1OC)C(C1C(=O)CCCC1=O)N(C(=O)CCl)CC2 (centres undefined)	none
O=C(Nc1ccc(Cl)c(Cl)c1)c1cccc(S(=O)(=O)NCc2cccnc2)c1	M1 ag parental 20, CHO-K1 Ca antag 28
COc1ccc(-c2csc(NC(=O)c3nc(-c4ccccc4)oc3C)n2)cc1	CHO-K1 Ca antag 31
COc1ccc(NC(=O)CN(C)C(=O)c2cccc(S(=O)(=O)Nc3ccc(F)cc3)c2)cc1	none
COc1ccc(N(CC(=O)NC2CCCC2)C(=O)c2ccc(C)s2)cc1OC	none
CC(=O)c1ccc(N(C(=O)CS(=O)CC(=O)Nc2ccc(F)cc2)C(C(=O)NC2CCCCC2)c2cccs2)cc1 (centres undefined)	CHO-K1 Ca antag 25
CC1CCc2sc(C(=O)N3CCC(C(N)=O)CC3)cc2C1 (centres undefined)	none
c1ccc(C(Cc2nc(-c3ccncc3)no2)c2ccccc2)cc1	M1 antag 24.2
